# Screens deposited in PubChem BioAssay by National Center for Advancing Translational Sciences (NCATS).
# The list is not random: actives were taken first. Their share in the collection is about 19%.
# TDP1 block = qHTS Assay for Inhibitors of Tyrosyl-DNA Phosphodiesterase (TDP1); Tyrosyl-DNA phosphodiesterase 1 (Homo sapiens), Q9NUW8; recombinant TDP1, AlphaScreen DNA substrate cleavage; Potency, µM (highest dose often 130 µM), without a hit: top-dose activity change, negative = inhibition, hits mostly inhibitors; 350,000 compounds, 0.28% hits; also: nearly all actives have a fitted effect of over 40% in size
#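 Enzyme-compound mixtures sat 15 min at room temperature, followed by a 5 min reaction with 15 nM final substrate and 10 min with AlphaScreen beads. Recombinant human Tdp1 was used at 1 nM final.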
# TDP1 cell noCPT = qHTS for Inhibitors of human tyrosyl-DNA phosphodiesterase 1 (TDP1): qHTS in cells in absence of CPT; DT40 Tdp1-/- hTDP1 cells, no CPT, ATP luminescence, 48 h; Potency, µM (series often up to 46.2 µM), without a hit: at the top dose activity change, negative = growth inhibition, hits mostly inhibitors; 420,000 compounds, 15% hits; AID 686978, 2013; also: nearly all actives have a fitted effect of over 55% in size
#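 No-CPT arm: Tdp1-/-;hTDP1 DT40 cells (400/well) plus compounds, incubated ≥48 hr at 37 °C. Readout CellTiter-Glo luminescence.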
# RORgamma inh = qHTS for inhibitors of ROR gamma transcriptional activity. Drosophila S2 Gal4-RORgamma UAS-luciferase reporter, 20 h. Potency, µM (highest dose often 53.6 µM), inactives show top-dose activity change, negative = inhibition, usual class: inhibitors. 310,000 compounds, 5.4% hits. AID 2551, 2010; also: nearly all actives have a fitted effect of over 60% in size
# Target sequence (P51450 whole entry, looked up, the tested form may be a part): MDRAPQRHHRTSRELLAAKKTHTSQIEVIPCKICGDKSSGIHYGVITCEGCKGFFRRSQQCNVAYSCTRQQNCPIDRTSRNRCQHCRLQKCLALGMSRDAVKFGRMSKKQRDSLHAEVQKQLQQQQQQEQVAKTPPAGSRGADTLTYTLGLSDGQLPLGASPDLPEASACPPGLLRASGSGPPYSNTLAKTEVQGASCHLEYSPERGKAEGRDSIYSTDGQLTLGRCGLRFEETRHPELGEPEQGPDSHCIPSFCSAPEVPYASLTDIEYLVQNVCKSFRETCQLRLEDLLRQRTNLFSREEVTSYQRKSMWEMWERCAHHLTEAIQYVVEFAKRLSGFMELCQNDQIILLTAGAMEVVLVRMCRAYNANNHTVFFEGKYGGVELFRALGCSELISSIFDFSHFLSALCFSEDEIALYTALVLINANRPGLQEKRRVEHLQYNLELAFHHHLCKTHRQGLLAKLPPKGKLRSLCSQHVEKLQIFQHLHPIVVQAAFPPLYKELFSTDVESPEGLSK
#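 Using a luciferase readout, inhibitors were identified by reduced reporter activity in Drosophila cells coexpressing a copper-inducible Gal4–ROR gamma fusion and UAS-driven Photinus luciferase, incubated 20 hr after 700 uM copper sulfate.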
# DT40 TDP1 CPT = qHTS for Inhibitors of human tyrosyl-DNA phosphodiesterase 1 (TDP1): qHTS in cells in presence of CPT; chicken DT40 Tdp1-/-;hTDP1 cells + 20 nM CPT, ATP luminescence, 48 h; AID 686979, 2013; 420,000 compounds, 12% hits; Potency, µM (top dose mostly 46.2 µM), without a hit: top-dose activity change, negative = growth inhibition, actives largely listed as inhibitors; also: nearly all actives have a fitted effect of over 55% in size
#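 Cell growth measured by CellTiter-Glo luminescence after a minimum 48 h, 37 C compound exposure with 20 nM CPT in Tdp1-knockout DT40 cells stably expressing hTDP1, seeded 400/well; qHTS titration format.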
# Gal4-VP16 FLuc = VP16 counterscreen qHTS for inhibitors of ROR gamma transcriptional activity | 310,000 compounds, 3.5% hits | Drosophila S2 Gal4-VP16 UAS-luciferase, luminescence, 20 h | Potency, µM (titrated, usually from 53.6 µM), inactives show top-dose activity, negative = inhibition, usual class: inhibitors | AID 2546, 2010;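 also: Gal4-VP16 expression switched on by copper sulfate through the metallothionein promoter; nearly all actives have a fitted effect of over 50% in size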
# The depositor's hits bear a star; u = inconclusive; x = no result shown; [ ] = dose if it differs, or a comment. Calls follow the shape of the dose curve; as a rule, active = well fitted curve in the direction sought with a large enough effect; inconclusive = small, poorly fitted or top-dose-only effect, or another doubt; inactive = no such curve, though single readings can be large; an effect the other way counts as inactive or inconclusive. % is scaled to controls: 0 for no effect and ±100 for the full control effect; potency is read from the fitted curve at half-maximal effect.
SMILES,TDP1 block,TDP1 cell noCPT,RORgamma inh,DT40 TDP1 CPT,Gal4-VP16 FLuc
COc1ccccc1NC(=O)Nc1nc(C(N)CCc2ccccc2)cs1 (stereo not given),x,13µM*,x,u,x
CCc1nc2c(OCc3ccc(Cl)cc3Cl)cccn2c1N(C=O)Cc1ccc(OC)cc1,x,23µM*,x,u,x
CC(=O)Nc1cc(C(F)(F)F)ccc1N1CCOCC1,1%,-9%,0%,-16%,-3%
CNCc1cc2ccc(C)cc2[nH]c1=O,3%,u,-24%,16µM*,-2%
COc1ccc(CNC(=S)N/N=C(/C)c2ccccc2)cc1,11%,u,8.9µM*,-1%,u
COc1ccccc1CNc1nc(SC)ncc1CO,0%,u,28%,u,0%
COc1ccc(C(=O)N2CCCC(c3nc(-c4cc(OC)c(OC)c(OC)c4)no3)C2)cc1 (stereo not given),3%,u,7%,21µM*,11%
C/C(=N\NC(=O)C(=O)N/N=C(\C)c1cccc(O)c1)c1cccc(O)c1,-3%,-3%,-19%,7%,5%[10 µM]
Cc1cccc(NS(=O)(=O)c2ccc3[nH]c(=O)oc3c2)c1C,0%,-25%,x,-25%,x
Cc1nc(C(F)(F)F)ccc1C(=O)N1CCCC1(C)C(=O)NCC(C)C (stereo not given),x,-11%,x,u,x
Cc1ccc(NC(=O)C(Cc2ccccc2)NC(=O)OCc2ccccc2)cc1C (stereo not given),3%,23µM*,-12%,u,u
CC(=O)N1CCCc2cc(S(=O)(=O)N3CCCC(C(=O)Nc4ccccc4C)C3)ccc21 (stereo not given),4%,-10%,-3%,u,-1%
Cn1c(=O)c2[nH]c(NN=Cc3cccc(Br)c3)nc2n(C)c1=O,x,15µM*,x,23µM*,x
Cc1ccc(C)c(N(C)C(=O)COc2cc(=O)n(C)c3ccccc23)c1,3%,u,-34%,u,3%
CCCCS/C(N)=N/N=C/c1cc(C)ccc1O,2%,5.2µM*,5.6µM*,4.1µM*,5µM*
COc1ccc(/C=N/NC(=O)c2ccoc2C)cc1OC,7%,-4%,2%,-6%,11%
O=C1c2ccccc2C(Nc2ccc(S(=O)(=O)N3CCCCC3)cc2)N1c1ccccn1 (stereo not given),0%,21µM*,-39%,u,-7%
CO[C@@H]1COC(=O)C/C=C\[C@@H](C)[C@H](OC)COC(=O)[C@@H](C)COC(=O)C/C=C\[C@H]1C,8%[21 µM],x,5%[10 µM],x,-4%[10 µM]
COc1ccc(NC(=O)c2cccc([N+](=O)[O-])c2)cc1,3%,-1%,0%,5%,-10%
Cc1cncc(C(=O)O)[n+]1[O-],x,x,-3%,x,-5%
CCCn1nc(C(=O)Nc2cc(OCC)c(N3CCOCC3)cc2OCC)c2ccccc2c1=O,x,3.3µM*,x,16µM*,x
COc1ccc(Cl)cc1C(=O)Nn1c(-c2cccs2)nc2ccccc2c1=O,6%,u,15%,10µM*,-5%
CC(C)Oc1ccc(CCC(=O)N/N=C/c2ccncc2)cc1,8%,u,20µM*,-29%,-6%
COc1ccc(OCc2nn3c(-c4cccc(OC)c4)nnc3s2)cc1,0%,-21%,5%,-10%,-2%
COC(=O)c1nn(-c2nc(-c3ccc(OC)c(OC)c3)cc(C(F)(F)F)n2)cc1[N+](=O)[O-],-3%,u,-1%,-22%,0%[10 µM]
CCc1ccc(OCCCCn2c(CCNC(=O)C3CCCCC3)nc3ccccc32)cc1,1%,10µM*,x,7.1µM*,x
CC1(c2ccccc2)NC(=O)N(CC(=O)NCCN2C(=O)S/C(=C\c3cccnc3)C2=O)C1=O (stereo not given),x,5%,x,-12%,x
O=C(C1CC1)N1CCc2cc(Br)cc(S(=O)(=O)N3CCN(c4cccc(C(F)(F)F)c4)CC3)c21,3%,8.2µM*,x,u,x
COC(=O)c1ccc(CSc2nc3ccccc3c(=O)n2N)cc1,x,u,10%,2%,-9%
